Laboratory results published in the supplement of paper PMC6607015.
Where a name gives a salt, the structure may show the parent alone.

Columns and labels:
Conditions in all cases: compound concentration in added solution (µM; 5 µl added to 20 µl cells): 10; 18 h
[1] = tested on: A431; assay: LBPA endosome anti-LBPA integrated intensity (sum per cell), Z-score; higher = more LBPA staining
Procedure, shortened: (§1)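 Each value is a Z-score normalised in AcuityXpress from per-cell integrated LBPA or filipin intensity, taken over the whole cell or within LBPA endosomes. Duplicate 384-well imaging plates held 5 µl of 10 µM compound solution, onto which 3,500 HeLa MZ or A431 cells in 20 µl were seeded per well. After 18 h the cells were fixed in 4% PFA, stained with 6C4 anti-LBPA antibody, filipin, propidium iodide and CellTracker green, imaged four times per well at 20× and segmented in MetaXpress.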

[2] = tested on: HeLa MZ; assay: as above
Procedure, shortened: as §1

[3] = tested on: A431; assay: whole-cell filipin (free cholesterol) integrated intensity, Z-score; higher = more cholesterol staining
Procedure, shortened: as §1

[4] = tested on: HeLa MZ; assay: as above
Procedure, shortened: as §1

[5] = tested on: A431; assay: filipin (cholesterol) integrated intensity within LBPA endosomes, Z-score; higher = more cholesterol in LBPA endosomes
Procedure, shortened: as §1

[6] = tested on: HeLa MZ; assay: as above
Procedure, shortened: as §1

SMILES	LBPA endosome anti-LBPA integrated intensity (z-score) [1]	LBPA endosome anti-LBPA integrated intensity (z-score) [2]	whole-cell filipin (z-score) [3]	whole-cell filipin (z-score) [4]	filipin (z-score) [5]	filipin (z-score) [6]
CN1CCN(C2=Nc3ccccc3Oc3ccc(Cl)cc32)CC1 [Loxapine succinate]	0.352	1.12	0.0252	-0.743	0.0734	-0.11
O=C(c1ccc(OCCN2CCCCC2)cc1)c1c(-c2ccc(O)cc2)sc2cc(O)ccc12 [Raloxifene hydrochloride]	2.74	1.35	1.48	2.28	3.61	5.61
CCc1nc(N)nc(N)c1-c1ccc(Cl)cc1 [Pyrimethamine]	0.585	0.917	0.585	-0.093	-0.133	-0.422
NS(=O)(=O)c1cc2c(cc1Cl)N=CNS2(=O)=O [Chlorothiazide]	-0.508	-0.375	-0.521	-0.988	-0.472	-0.537
OC(CCN1CCCCC1)(c1ccccc1)C1CC2C=CC1C2 (stereo not drawn) [Biperiden hydrochloride]	1.21	1.45	-0.251	-0.585	0.329	0.363
C#C[C@]1(OC(C)=O)CC[C@H]2[C@@H]3CCC4=C[C@@H](OC(C)=O)CC[C@@H]4[C@H]3CC[C@@]21C [Ethynodiol diacetate]	-0.254	0.88	0.227	0.371	-0.191	-0.00334
CC(C)(C)NC[C@@H](O)COc1cccc2c1CCCC2=O [(+) -Levobunolol hydrochloride]	-0.326	1.33	-0.176	-0.0312	-0.353	0.0482
CC1Cc2ccccc2N1NC(=O)c1ccc(Cl)c(S(N)(=O)=O)c1 (stereo not drawn) [Indapamide]	-0.302	0.5	-0.729	-0.419	-0.453	-0.438
C[N+](C)(C)CCOC(N)=O [Carbachol]	-0.538	-0.848	-0.548	-0.381	-0.44	-0.42
NS(=O)(=O)c1cc2c(cc1C(F)(F)F)NCNS2(=O)=O [Hydroflumethiazide]	-0.486	-0.967	-0.738	-0.664	-0.455	-0.522
N=C(N)NCC1COC2(CCCCC2)O1 (stereo not drawn) [Guanadrel sulfate]	-0.435	-0.453	-0.472	-0.401	-0.413	-0.438
Cc1cc(C)nc(NS(=O)(=O)c2ccc(N)cc2)n1 [Sulfamethazine sodium salt]	-0.34	0.511	0.128	-0.158	-0.422	-0.588
O=c1[nH]cnc2c1ncn2[C@H]1CC[C@@H](CO)O1 [Didanosine]	-0.649	-1.14	-1.2	-0.832	-0.585	-0.693
C=C[C@H]1CN2CC[C@H]1C[C@@H]2[C@@H](O)c1ccnc2ccc(OC)cc12 [Quinidine hydrochloride monohydrate]	0.635	0.796	0.722	-0.0406	0.638	0.436
Cc1ccsc1/C=C/C1=NCCCN1C [Morantel tartrate]	-0.53	-0.0789	-1.09	-0.906	-0.593	-0.756
COC1=CC(=O)C[C@@H](C)[C@]12Oc1c(Cl)c(OC)cc(OC)c1C2=O [Griseofulvin]	-0.41	-0.867	-0.73	-1.73	-0.468	-0.516
Nc1ccc(S(=O)(=O)Nc2nccs2)cc1 [Sulfathiazole]	-0.403	-0.679	-0.453	0.103	-0.36	-0.308
C[C@H]1[C@H](NC(=O)/C(=N\OC(C)(C)C(=O)O)c2csc(N)n2)C(=O)N1S(=O)(=O)O [Aztreonam]	-0.461	-0.629	-0.642	-0.428	-0.521	-0.607
CNC1(C)C2CCC(C2)C1(C)C (stereo not drawn) [Mecamylamine hydrochloride]	-0.608	-1.35	-0.41	-0.324	-0.495	-0.557
Cc1cnc(C(=O)O)c[n+]1[O-] [Acipimox]	-0.468	-0.426	-0.532	-0.464	-0.503	-0.519
CCN(CCCc1ccccc1)CCCc1ccccc1 [Alverine citrate salt]	2.06	1.56	1.13	-0.0321	1.44	0.403
CN(C)CCC(c1ccccc1)c1ccccn1 (stereo not drawn) [Pheniramine maleate]	-0.513	0.0628	-0.745	-0.51	-0.53	-0.436
COc1ccc(CC2c3cc(OC)c(OC)cc3CC[N+]2(C)CCC(=O)OCCCCCOC(=O)CC[N+]2(C)CCc3cc(OC)c(OC)cc3C2Cc2ccc(OC)c(OC)c2)cc1OC (stereo not drawn) [Atracurium besylate]	-0.229	-0.154	-0.0896	-0.584	-0.0589	0.0777
CCN(CC)CCOCCOC(=O)C1(c2ccccc2)CCCC1 [Carbetapentane citrate]	0.618	1.63	0.819	0.39	0.894	0.461

SMILES	LBPA endosome anti-LBPA integrated intensity (z-score) [1]	LBPA endosome anti-LBPA integrated intensity (z-score) [2]	whole-cell filipin (z-score) [3]	whole-cell filipin (z-score) [4]	filipin (z-score) [5]	filipin (z-score) [6]
COc1ccc2c(c1)C(=O)N(CCc1ccc(S(=O)(=O)NC(=O)NC3CCCCC3)cc1)C(=O)C2(C)C [Gliquidone]	-0.483	0.216	-0.152	-0.511	-0.531	-0.598
CCC(=O)O[C@]1(C(=O)SCF)[C@H](C)C[C@H]2[C@@H]3C[C@H](F)C4=CC(=O)C=C[C@]4(C)[C@@]3(F)[C@@H](O)C[C@@]21C [Fluticasone propionate]	-0.0811	0.00943	0.193	-0.0272	-0.0798	-0.437
CC(C)(C)NC[C@H](O)COc1cccc2c1CCCC2=O [(-) -Levobunolol hydrochloride]	-0.264	1.1	-0.125	-0.19	-0.327	0.118
CC1(C)S[C@@H]2[C@H](NC(=O)[C@H](N)c3ccccc3)C(=O)N2[C@H]1C(=O)O [Ampicillin trihydrate]	-0.606	-0.403	-0.896	-0.707	-0.569	-0.702
COc1ccc(C(=O)NCc2cccnc2)cc1C(=O)NCc1cccnc1 [Picotamide monohydrate]	-0.303	-0.286	-0.472	-0.0549	-0.457	-0.612
C[C@]12C=CC(=O)C=C1CC[C@H]1[C@@H]3C[C@@H](O)[C@](O)(C(=O)CO)[C@@]3(C)C[C@H](O)[C@@]12F [Triamcinolone]	-0.203	-0.607	-0.346	-0.264	-0.211	-0.572
Nc1nc(F)nc2c1ncn2[C@@H]1O[C@H](CO)[C@@H](O)[C@@H]1O [Fludarabine]	-0.338	1.27	0.904	1.82	-0.372	-0.595
CNNCc1ccc(C(=O)NC(C)C)cc1 [Procarbazine hydrochloride]	-0.593	-1.08	-0.286	-0.325	-0.487	-0.664
CCn1nc(C(=O)O)c(=O)c2cc3c(cc21)OCO3 [Cinoxacin]	-0.298	0.452	-0.393	-0.0614	-0.442	-0.322
CN(C)CCC[C@@]1(c2ccc(F)cc2)OCc2cc(C#N)ccc21 [Escitalopram]	-0.359	1.34	0.0689	0.675	-0.134	0.883
C[C@]12CC[C@@H]3c4ccc(O)cc4CC[C@H]3[C@@H]1CC[C@@H]2O [Estradiol-17 beta]	-0.253	0.492	-0.4	-1.01	-0.426	-0.515
CN(C)CCn1nnnc1SCC1=C(C(=O)O)N2C(=O)[C@@H](NC(=O)Cc3csc(N)n3)[C@H]2SC1 [Cefotiam hydrochloride]	-0.662	-1.47	-0.797	-1.09	-0.548	-0.711
CN(C)CC/C=C1\c2ccccc2CSc2ccccc21 [Dosulepin hydrochloride]	1.61	0.828	1.17	0.164	1.82	0.976
CC(=O)Oc1cc(C(C)C)c(OCCN(C)C)cc1C [Moxisylyte hydrochoride]	-0.364	-0.0871	-0.91	-1.03	-0.482	-0.452
Clc1ccc(CCC(Cn2ccnc2)Sc2c(Cl)cccc2Cl)cc1 (stereo not drawn) [Butoconazole nitrate]	1.95	2.23	1.71	2.17	2.22	2.14
Cc1ccnc(NS(=O)(=O)c2ccc(N)cc2)n1 [Sulfamerazine]	-0.529	-1.13	-0.353	-0.0674	-0.45	-0.567
Cc1c(NC(=O)c2cccnc2)c(=O)n(-c2ccccc2)n1C [Nifenazone]	-0.531	-0.887	-0.738	-0.647	-0.626	-0.754
CC1(C)S[C@@H]2[C@H](NC(=O)Cc3ccccc3)C(=O)N2[C@H]1C(=O)O [Benzylpenicillin sodium]	-0.349	1.42	-0.101	2.18	-0.427	-0.552
CCOC1O[C@H]([C@@H](COCc2ccccc2)OCc2ccccc2)[C@H](OCc2ccccc2)[C@H]1O (stereo partly drawn) [Tribenoside]	0.543	2.34	0.649	1.71	0.264	0.525
CC(C)NNC(=O)c1ccncc1 [Iproniazide phosphate]	-0.439	-0.948	-0.562	-0.228	-0.44	-0.477
CCCCCN(C)CCC(O)(P(=O)(O)O)P(=O)(O)O [Ibandronate sodium]	-0.326	0.467	-0.0185	0.267	-0.423	-0.352
CN(C)CCOC(C)(c1ccccc1)c1ccccn1 (stereo not drawn) [Doxylamine succinate]	-0.48	0.575	-0.578	-0.502	-0.488	-0.154
NC(=O)N/N=C/c1ccc([N+](=O)[O-])o1 [Nitrofural]	-0.562	-0.605	-0.633	-0.478	-0.506	-0.689
CC(C)(O/N=C(\C(=O)N[C@@H]1C(=O)N2C(C(=O)[O-])=C(C[n+]3ccccc3)CS[C@H]12)c1csc(N)n1)C(=O)O [Ceftazidime pentahydrate]	-0.536	-0.783	-0.451	-0.099	-0.531	-0.437
